Test results as given in PubChem BioAssay AID1233 (SRMLSC, 2008).
Potency and affinity values are given separately. Activity calls are given as the source filed them.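 Rule for the calls: active = a dose-response curve fit returns a half-maximal inhibitory concentration, extrapolated values included; inactive = the fit returns no such concentration.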

Biological target: HMG-CoA reductase [Enterococcus faecalis] (UniProt Q9FD70)
Assay: class II HMG-CoA reductase inhibition potency – biochemical, Enterococcus faecalis, confirmation (AID 1233);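 note: 0% = full reaction carrier wells and 100% = background wells lacking mevalonate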
Conditions: purified E. faecalis HMGR, NADPH absorbance 340 nm kinetics; series mostly up to 100 µM; inhibition: at the top concentration

inhibition, inactive:
CN(C)CCCNC(=O)c1cc(C(=O)C2CCCCC2)c[nH]1 -3.15%
COc1ccc(C/C(C)=N/NS(=O)(=O)c2ccc(Br)cc2)cc1 -5.94%
O=C(CSc1nc2ccccc2n1CCc1ccccc1)N1CCOCC1 -2.07%
COc1ccccc1C(=O)N/C(=C/c1ccc(Br)cc1)C(=O)NCC(=O)O -3.29%
COc1ccc(NCc2nnc(SCCN3CCCCC3)n2-c2ccc(C)cc2)cc1 -4.43%
Cn1nccc1C(=O)N1CCc2ccccc21 -1.21%
C/C(=N/NC(=O)c1cc(O)c(O)c(O)c1)c1ccc([N+](=O)[O-])cc1 7.14%
C=C(C)Cn1c(-c2ccncc2)n[nH]c1=S -5.67%
COc1ccc(-c2cc(C(=O)Nc3c(C)nn(Cc4ccc(Cl)cc4)c3C)no2)cc1 0.84%
CC(C)NC(=O)c1ccccc1NC(=O)C(C)Oc1ccccc1 (stereo not drawn) -3.55%
O=C(O)CCCCCCC1C(=O)NC(=O)N1CCC(O)C1CCCCC1 (stereo not drawn) -3.19%
COc1ccc(N2CC(C)(C)C2=O)cc1 -3.03%
O=C(Cn1cc(C(=O)C(F)(F)F)c2ccccc21)N1CCOCC1 -7.22%
COc1ccc(NC(=S)NCc2cccn2C)cc1 -0.21%
O=C(N/N=C/C(Cl)=C/c1ccccc1)c1cnccn1 -8.76%
O=C(Cn1ncc2ccccc21)N1CCN(c2cccc(C(F)(F)F)c2)CC1 -4.82%
Cc1ccc(Cl)cc1NC(=O)COC(=O)C12CC3CC(CC(C3)C1)C2 -5.2%
O=c1oc2ccccc2c(O)c1C=Nc1cccnc1 -2.21%
Cc1cccnc1NC(=O)Cn1nc([N+](=O)[O-])cc1C -11.3%
C=CCN1CCN(C(c2cc(OC)ccc2OC)c2nnnn2CC2CCCO2)CC1 (stereo not drawn) 0.95%
O=C(COC(=O)CSc1cc(Cl)ccc1Cl)Nc1ncc(C(F)(F)F)cc1Cl -8.13%
COc1cccc(-c2nnc3sc(-c4cccs4)nn23)c1 -8.43%
COCCn1c(=N)c(C(=O)NCc2ccco2)cc2c(=O)n3cc(C)ccc3nc21 -6.17%
C=CCn1c(C)c(C(C)=O)c(N2CCCC2)nc1=S 0.13%
Cc1[nH][nH]c(=O)c1C(c1c(C)[nH][nH]c1=O)c1cn(Cc2ccc(Cl)c(Cl)c2)c2ccccc12 -7.14%
CC(C(=O)NC1CCCc2ccccc21)N1CCN(c2ccc(F)cc2)CC1 (stereo not drawn) -4.6%
COc1ccc(CNC(=O)C2CCCN2S(=O)(=O)c2ccc(Cl)cc2)cc1 (stereo not drawn) -4.97%
O=C(COc1ccc2ccc(=O)oc2c1)N1CCN(c2ccccc2)CC1 -2.7%
Cc1ccc(C(C(=O)NC(C)(C)C)N(Cc2ccc3c(c2)OCO3)C(=O)c2ccc(CN3CCOCC3)o2)o1 (stereo not drawn) -7.02%
CC(=O)c1ccc(NC(=O)c2ccc(NC(=O)CCS(=O)(=O)c3cccs3)cc2)cc1 -2.59%
CCCn1c(SCC(=O)N2CC(=O)Nc3ccccc32)nc2ccccc21 -0.99%
COn1c(SCc2ccc(C)cc2C)nc2ccccc2c1=O 0.13%
COc1ccc(C[C@H]2COC(=O)[C@@H]2Cc2ccc(OC3OC(CO)C(O)C(O)C3O)c(OC)c2)cc1OC (stereo partly drawn) -5.86%
C=CCn1cnc2c(nnn2-c2ccc(Cl)cc2)c1=O -3.27%
COC(=O)CNC(=O)CSc1nnc2cc(C)c3ccccc3n12 -1.92%
COC(=O)CNC(=O)c1cc(OC)cc(OC)c1 -3.23%
O=C(CNC(=O)c1ccc(S(=O)(=O)N2CCCC2)cc1)N/N=C/c1ccc(Cl)cc1 -7.1%
Cc1nc(Nc2nc3ccccc3o2)nc2c1CCC2 -0.84%
